Test results as given in PubChem BioAssay (NCI).
The panel holds about 79,000 compounds, 15% with a hit somewhere; the sample as a whole holds those more often. Cut-off read from the data, not from the text of the source: active = growth inhibition above about 70%; inactive = the rest.

Legend:
[1] = NCI Yeast Anticancer Drug Screen. Data for the rad50 strain (AID 155);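 note: 0% = growth of vehicle-only cultures of the same strain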; conditions: S. cerevisiae rad50 strain growth inhibition; at 50.0 µM; hits give high values
Summary of the method: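 Relative growth inhibition (compound vs vehicle) was measured in yeast with a defined repair-gene alteration.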

[2] = NCI Yeast Anticancer Drug Screen. Data for the mec2-1 strain (AID 157); conditions: S. cerevisiae mec2-1 strain, at 50.0 µM, hits give high values
Summary of the method: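 Readout is yeast growth inhibition, normalised to vehicle-treated controls, in the mec2-1 strain exposed to compound.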

[3] = NCI Yeast Anticancer Drug Screen. Data for the sgs1 mgt1 strain (AID 161);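 note: 0% = growth of cultures given vehicle only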; conditions: S. cerevisiae sgs1 mgt1 strain, at 50.0 µM, hits give high values
Summary of the method: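 Yeast cells carrying a defined DNA-repair defect were exposed to test compounds. Growth inhibition was measured relative to vehicle-treated controls.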

[4] = NCI Yeast Anticancer Drug Screen. Data for the cln2 rad14 strain (AID 165);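 note: 0% = growth equal to vehicle treated cultures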; conditions: S. cerevisiae cln2 rad14 strain, at 50.0 µM, hits give high values
Summary of the method: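 Relative to vehicle controls, growth inhibition of compound-treated cln2 rad14 yeast was recorded.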

[5] = NCI Yeast Anticancer Drug Screen. Data for the bub3 strain (AID 167); conditions: S. cerevisiae bub3 mutant strain, at 50.0 µM, hits give high values
Summary of the method: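 Screening used yeast with an engineered genetic alteration affecting cell cycle control. Compound-exposed cultures were compared with vehicle cultures, and reduced growth was taken as inhibition.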

[6] = NCI Yeast Anticancer Drug Screen. Data for the mlh1 rad18 strain (AID 175); conditions: S. cerevisiae mlh1 rad18 strain growth inhibition; at 50.0 µM; hits give high values
Summary of the method: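 Test agents were incubated with a yeast strain of defined genotype (DNA damage repair defect). Inhibition of growth was derived by comparison with vehicle-exposed cultures.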

Measured: growth inhibition

CCCCCCCOC(=O)COc1ccc(Cl)cc1Cl
inactive: [1] 11.1% | [2] 9.05% | [3] 10.8% | [4] 1.25% | [5] 9.8% | [6] 4.9%

CCCCNC(=O)CCC(NS(=O)(=O)c1ccc(C)cc1)C(=O)NCCCC (configuration not stated)
inactive: [1] 5.1% | [2] 2.1% | [3] -9% | [4] 1.85% | [5] -3.1% | [6] -18.7%

O=C1N=C(C=c2ccc(=Cc3[nH]c(=O)[nH]c3O)cc2)C(=O)N1
inactive: [1] -5.95% | [2] -11.4% | [3] -14.9% | [4] 13.9% | [5] 8.35% | [6] 5.7%

O=c1[nH]c(O)c(/C=N/C(=S)NCc2ccccc2)c(=O)[nH]1
inactive: [1] -41% | [2] -37.9% | [3] -26.1% | [4] 5.9% | [5] -0.55% | [6] -12.3%

COc1ccc(NC(=O)CCc2cc(C(C)(C)C)n[nH]2)cc1
inactive: [1] -22.1% | [2] -15.8% | [3] -3.8% | [4] 12.6% | [5] -16.7% | [6] -8.5%

C=C(N1CCCCC1)N1CCCCC1
inactive: [1] -2.75% | [2] -25.1% | [3] -9.15% | [4] -46.5% | [5] -15.9% | [6] -11.4%

C=C(CC(=O)OCC)C(=O)OCC
inactive: [1] 15.4% | [2] 4.6% | [3] 18.4% | [4] 1.95% | [5] 1.25% | [6] 13.8%

COC(=O)CC1C=CC(OC)[C@@]2(C)C(=O)C(OC)=CC(=O)[C@@H]12 (some centres not stated)
inactive: [1] 8.7% | [2] -15.1% | [3] -11.4% | [4] 19.6% | [5] 2.4% | [6] -3.45%

O=C(NO)c1ccccc1O
inactive: [1] 27.2% | [2] 21% | [3] -14.8% | [4] 4.2% | [5] 8% | [6] 17.8%

COC(=O)C1CN(Cc2ccccc2)C(=O)C1=O (configuration not stated)
inactive: [1] -11.3% | [2] -8.75% | [3] 2.65% | [4] -5.1% | [5] 3.95% | [6] 15.2%

CCOC(=O)/C(CC)=N\O
inactive: [1] 8.55% | [2] -4.85% | [3] 3.75% | [4] 3.25% | [5] -4.45% | [6] 19.2%

COc1cc2c(cc1OC)C(c1ccccc1)ON(C)CC2 (configuration not stated)
inactive: [1] -4.15% | [2] -1.7% | [3] -3.35% | [4] -13.4% | [5] 1.45% | [6] 1.35%

O=C(O)C(Cc1c[nH]c2ccccc12)N1C(=O)c2ccccc2C1=O (configuration not stated)
inactive: [1] 18.5% | [2] 26.6% | [3] -8.15% | [4] -12.3% | [5] -2.5% | [6] 28.6%

CCOC(=O)C(CCCCS(=O)(=O)O)C(=O)OCC
inactive: [1] -12.3% | [2] -9.35% | [3] -18.9% | [4] -35% | [5] -5.25% | [6] 11.2%

CC12O[C@H](c3ccccc3)[C@H](c3ccccc3)N1C(=O)C1(C(=O)OCc3ccccc3)CC12 (some centres not stated)
inactive: [1] 11.3% | [2] -7.35% | [3] 6.4% | [4] 2.15% | [5] -7.05% | [6] -3.45%

CCCCOC(=O)c1ccc(NC(=O)Nc2ccc([N+](=O)[O-])cc2OC)cc1
inactive: [1] -24.2% | [2] -11.1% | [3] -17.6% | [4] 50.7% | [5] -0.8% | [6] 6.05%

CCOC(=O)c1cccc2ncccc12
inactive: [1] -1.6% | [2] 9.35% | [3] -2.8% | [4] -28.2% | [5] -9.05% | [6] 10.8%

CC(=O)OCCc1cccc(C)c1
inactive: [1] 3.9% | [2] -17.9% | [3] -4.8% | [4] -30.4% | [5] -10.7% | [6] 7.3%

ClCCOc1ccc2ccccc2c1
inactive: [1] 13.4% | [2] -6.1% | [3] 0.55% | [4] 4.05% | [5] 0.5% | [6] 12.1%

COc1cc(NCCCCCCN(C)C)c2ncccc2c1
inactive: [1] -17.4% | [2] -21.2% | [3] -3.1% | [4] -19.4% | [5] 5.8% | [6] -14.8%

Nc1cc(=O)n(-c2ccccc2)nc1Cl
inactive: [1] 2.05% | [2] 4.4% | [3] -2.25% | [4] -18.6% | [5] 3.1% | [6] 0.2%

Cn1c(Cl)cn2c3nc4ccccc4nc3c(=O)c(C#N)c12
inactive: [1] 6.1% | [2] -29.2% | [3] -52.1% | [4] 1.3% | [5] -18.1% | [6] -4%

COc1cc(C2c3cc4c(cc3OC(N3CCCC3)C2C)OCO4)cc(OC)c1OC (configuration not stated)
inactive: [1] 22.4% | [2] -0.5% | [3] -2.9% | [4] 5.75% | [5] 3.1% | [6] 6.55%

c1ccc2c(c1)CC1c3ccccc3CC21 (configuration not stated)
inactive: [1] -1.2% | [2] -7% | [3] -1.95% | [4] -28.4% | [5] 0.75% | [6] -2.35%

Cc1ccc(Oc2cc(C)ccc2P(=O)(O)O)cc1
inactive: [1] 6.5% | [2] 1.4% | [3] 22.2% | [4] 26.1% | [5] -23.7% | [6] 23.1%

CCC(CC)C(=O)O
inactive: [1] -11.2% | [2] -3.5% | [3] -34.4% | [4] -22.5% | [5] 7.85% | [6] -34.8%

c1ccc2c(SCN3CCOCC3)cccc2c1 (tested in a mixture with another compound)
inactive: [1] 35% | [2] 21.6% | [3] 39% | [4] 40.9% | [5] 21.8% | [6] 29.8%

COc1cc2c(cc1OC)C(CCN)NCC2 (configuration not stated)
inactive: [1] -8.75% | [2] 7.2% | [3] -2.55% | [4] 7.3% | [5] -3.95% | [6] -9.25%

NC(=O)C(Cl)=C(Cl)Cl
inactive: [1] 2.85% | [2] 10.4% | [3] -2% | [4] -4.75% | [5] -4.8% | [6] 1.65%

O=c1c(SCc2ccc(Cl)cc2)c(SCc2ccc(Cl)cc2)cnn1-c1ccccc1
inactive: [1] -5.7% | [2] -17.2% | [3] 19.2% | [4] 6.65% | [5] -6.6% | [6] 13.1%

CC(C)N(C(=O)C12C3C4C5C3C1(C#N)C5C42)C(C)C (configuration not stated)
inactive: [1] 10.1% | [2] 6.95% | [3] 12.1% | [4] 5.95% | [5] 2.35% | [6] -9.45%

Cn1ccc(=O)c2ccccc21
inactive: [1] 3.1% | [2] -1% | [3] -8.55% | [4] 3.45% | [5] 6.1% | [6] 1.9%

O=S(=O)(O)CCS(=O)(=O)O
inactive: [1] -15.8% | [2] -19.3% | [3] -3.85% | [4] -51.3% | [5] 1.45% | [6] -45.9%

Cc1[nH]n(C(=O)c2ccc(Cl)cc2)c(=O)c1/C=C1\C(O)=CC(=O)c2ccccc21
inactive: [1] 31.6% | [2] -6.85% | [3] 18.7% | [4] -19.6% | [5] 30.7% | [6] 16.9%

CCOC(=O)/C(C#N)=N\Nc1ccccc1
inactive: [1] -15.5% | [2] 14.6% | [3] -1.7% | [4] -25.3% | [5] -1.85% | [6] -12.9%

CC1CCCN(C(=O)/C=C/c2ccccc2)C1 (configuration not stated)
inactive: [1] 9.25% | [2] -19.2% | [3] -6.45% | [4] -45.8% | [5] 6.3% | [6] -3.8%

COC(=O)c1ccc(C2CCC(OC(c3ccccc3)c3ccccc3)CC2)cc1 (configuration not stated)
inactive: [1] 39.6% | [2] -12.7% | [3] 26% | [4] -23.6% | [5] 0.85% | [6] -3.85%

CCOC(=O)CNC(=O)C(Cc1cnc[nH]1)NC(=O)OCc1ccccc1 (configuration not stated)
inactive: [1] -1.9% | [2] -13.6% | [3] -8.6% | [4] -14.6% | [5] -6.7% | [6] -3.7%

CCC(C)CCOC(=O)c1ccc(N=Cc2ccc(C=Nc3ccc(C(=O)OCCC(C)CC)cc3)cc2)cc1 (configuration not stated)
inactive: [1] -20.5% | [2] 2.7% | [3] 30% | [4] 11.6% | [5] 43.4% | [6] 29.9%

C#CCOC(=O)[C@@H](C)c1ccc2cc(OC)ccc2c1
inactive: [1] 11.2% | [2] 4.25% | [3] 52.3% | [4] 17.4% | [5] 36.6% | [6] 43%

C1CSC(SCCCSC2SCCCS2)SC1
inactive: [1] -4.1% | [2] 5.3% | [3] -9.9% | [4] -7.1% | [5] -12.2% | [6] -14.1%

NC(=O)NC(CCl)NC(N)=O
inactive: [1] 6.6% | [2] -5.8% | [3] -2.05% | [4] 13.1% | [5] -3.55% | [6] -12.3%
